Measured values taken from ChEMBL document CHEMBL4513135, “CO-ADD screening of IQOG CSIS (Spain) compounds”.
Potency and affinity values are given separately.

These compounds were tested on Klebsiella pneumoniae. Conditions: Concentration 32 ug.mL-1; ASSAY_TEST Inhibition of Bacterial Growth; detection method Absorption (OD600); MEDIA CAMHB; plate type 384well; NBS; CORNING #3640; time 18 hr.

Row | SMILES | Inhibition [%]
1 | COC(=O)C(=Cc1ccc(OC)cc1)NC(C)=O | 12.98
2 | c1ccc(-c2nc3c4cnn(-c5ccccc5)c4ncn3n2)cc1 | 10.22
3 | COC(=O)C(C#N)=Cc1ccccc1 | 12.71
4 | COc1ccc(C2c3ccc4ccccc4c3OC(=NBr)C2(Br)C#N)cc1OC (stereo not given) | 8.89
5 | N#Cc1c(N)nc(N2CCOCC2)c(C#N)c1-c1ccccc1 | 3.68
6 | Cn1ccnc1C1C2=C(CC(C)(C)CC2=O)Oc2nc3c(c(N)c21)CCC3 (stereo not given) | 9.18
7 | COc1ccc(C2c3ccc4ccccc4c3OC(=NBr)C2(Br)C#N)cc1 (stereo not given) | 6.43
8 | COc1ccccc1C1C(C#N)=C(N)Oc2ccc3ccccc3c21 (stereo not given) | 9.04
9 | CC1CN(C)c2c(C#N)c(-c3ccccc3)c(C#N)c(=N)n21 (stereo not given) | 18.9
10 | O=C1OC(c2ccccc2)=NC1=Cc1ccccc1Cl | 11.08
11 | C#CCN(C)Cc1cc2cc(OCCCC3CCN(C(=O)OC(C)(C)C)CC3)ccc2n1C | -9.9
12 | COC1=C(C#N)CC(C)C(=O)N1 (stereo not given) | 6.94
13 | Cc1ccc(C2c3ccc4ccccc4c3Oc3nc4c(c(N)c32)CCCC4)cc1 (stereo not given) | -8.56
14 | O=Cc1cc2ccccc2nc1Cl | -2.74
15 | C#CCN(C)c1ncc(C#N)c(N)n1 | 9.44
16 | C=C1CN(C)c2c(C#N)c(-c3ccccc3)c(C#N)c(=N)n21 | 8.43
17 | CN(C)c1nc(Cl)c(C#N)c(-c2ccccc2)c1C#N | 5.58
18 | ClCCC1CCN(Cc2ccccc2)CC1 | 14.5
19 | Cc1nc(NCc2ccccc2)c2cnn(-c3ccccc3)c2n1 | 15.01
20 | COc1ccc2cc(C3C(C(C)=O)=C(C)Oc4nc5c(c(N)c43)CCC5)c(Cl)nc2c1 (stereo not given) | 0.03

Row | SMILES | Inhibition [%]
21 | CCOC(=O)c1cc(C#N)c(N)nc1C | 5.86
22 | OCc1cc2ccccc2[nH]1 | 6.48
23 | C#CCN(C)Cc1cc2cc(OCCCC3CCN(Cc4ccc(C#N)cc4)CC3)ccc2n1C | 2.67
24 | CC1=C(C(=O)O[C@@H]2C[C@@]3(C)CC[C@H]2C3(C)C)C(c2ccccc2)C(C#N)=C(N)O1 (stereo not given in full) | -1.66
25 | CC(C)CC(C)NNC(=O)c1cc2ccccc2[nH]1 (stereo not given) | -2.7
26 | CCOC(N)=CC#N | -6.69
27 | C=C1CN(C)c2c(C#N)c(-c3ccccc3)c(C#N)c(=O)n21 | -0.48
28 | Cc1nc(Nc2ccccc2)c2c(C)nn(-c3ccccc3)c2n1 | -3.39
29 | CN(C)c1cccc(C(=O)c2cccc(N(C)C)c2)c1 | 6.77
30 | CCOC(=O)C1=C(C)Oc2nc3c(c(N)c2C1c1nccn1C)CCC3 (stereo not given) | 4.43
31 | COc1ccccc1C1c2ccc3ccccc3c2OC(=NBr)C1(Br)C#N (stereo not given) | 11.44
32 | C#CCN(C)c1nc(Sc2ccccc2)c(C#N)c(-c2ccccc2)c1C#N | 17.28
33 | CCOC(=O)c1cc2ccccc2[nH]1 | 16.5
34 | O=C1C=C(Nc2ccccc2)C(=O)N1c1ccccc1 | 6.46
35 | COc1ccc2c(c1)cc(/C=C/[N+](=O)[O-])n2C | 9.01
36 | N#Cc1c(N)nc(N2CCC(Cc3ccccc3)CC2)c(C#N)c1-c1ccccc1 | 7.85
37 | N#CC1(Br)C(=NBr)Oc2c(ccc3ccccc23)C1c1ccc([N+](=O)[O-])cc1 (stereo not given) | 12.27
38 | N#Cc1c(NC2CCC(Cc3ccccc3)CC2)nc(NC2CCN(Cc3ccccc3)CC2)c(C#N)c1-c1ccccc1 (stereo not given) | -7.01
39 | N#Cc1cc(Br)cc(Br)c1N | -0.57
40 | Clc1ccc(-c2cn3ccccc3n2)cc1 | 18.54

What follows are compounds tested on Candida albicans. Conditions: 32 ug/mL.

Row | SMILES | Inhibition [%]
41 | COC(=O)C(=Cc1ccc(OC)cc1)NC(C)=O | -0.11
42 | c1ccc(-c2nc3c4cnn(-c5ccccc5)c4ncn3n2)cc1 | -0.93
43 | COC(=O)C(C#N)=Cc1ccccc1 | 3.86
44 | COc1ccc(C2c3ccc4ccccc4c3OC(=NBr)C2(Br)C#N)cc1OC (stereo not given) | 5.08
45 | N#Cc1c(N)nc(N2CCOCC2)c(C#N)c1-c1ccccc1 | 1.23
46 | Cn1ccnc1C1C2=C(CC(C)(C)CC2=O)Oc2nc3c(c(N)c21)CCC3 (stereo not given) | -1.44
47 | COc1ccc(C2c3ccc4ccccc4c3OC(=NBr)C2(Br)C#N)cc1 (stereo not given) | 2.22
48 | COc1ccccc1C1C(C#N)=C(N)Oc2ccc3ccccc3c21 (stereo not given) | 2.24
49 | CC1CN(C)c2c(C#N)c(-c3ccccc3)c(C#N)c(=N)n21 (stereo not given) | 1.63
50 | O=C1OC(c2ccccc2)=NC1=Cc1ccccc1Cl | 1.66
51 | C#CCN(C)Cc1cc2cc(OCCCC3CCN(C(=O)OC(C)(C)C)CC3)ccc2n1C | 1.82
52 | COC1=C(C#N)CC(C)C(=O)N1 (stereo not given) | 1.01
53 | Cc1ccc(C2c3ccc4ccccc4c3Oc3nc4c(c(N)c32)CCCC4)cc1 (stereo not given) | 2.81
54 | O=Cc1cc2ccccc2nc1Cl | 7.94
55 | C#CCN(C)c1ncc(C#N)c(N)n1 | 5.2
56 | C=C1CN(C)c2c(C#N)c(-c3ccccc3)c(C#N)c(=N)n21 | -0.24
57 | CN(C)c1nc(Cl)c(C#N)c(-c2ccccc2)c1C#N | 3.09
58 | ClCCC1CCN(Cc2ccccc2)CC1 | 6.52
59 | Cc1nc(NCc2ccccc2)c2cnn(-c3ccccc3)c2n1 | -0.57
60 | COc1ccc2cc(C3C(C(C)=O)=C(C)Oc4nc5c(c(N)c43)CCC5)c(Cl)nc2c1 (stereo not given) | 12.4

Row | SMILES | Inhibition [%]
61 | CCOC(=O)c1cc(C#N)c(N)nc1C | 2.73
62 | OCc1cc2ccccc2[nH]1 | 2.35
63 | C#CCN(C)Cc1cc2cc(OCCCC3CCN(Cc4ccc(C#N)cc4)CC3)ccc2n1C | 4.18
64 | CC1=C(C(=O)O[C@@H]2C[C@@]3(C)CC[C@H]2C3(C)C)C(c2ccccc2)C(C#N)=C(N)O1 (stereo not given in full) | 15.2
65 | CC(C)CC(C)NNC(=O)c1cc2ccccc2[nH]1 (stereo not given) | -0.37
66 | CCOC(N)=CC#N | 0.84
67 | C=C1CN(C)c2c(C#N)c(-c3ccccc3)c(C#N)c(=O)n21 | 3.72
68 | Cc1nc(Nc2ccccc2)c2c(C)nn(-c3ccccc3)c2n1 | -2.39
69 | CN(C)c1cccc(C(=O)c2cccc(N(C)C)c2)c1 | -0.28
70 | CCOC(=O)C1=C(C)Oc2nc3c(c(N)c2C1c1nccn1C)CCC3 (stereo not given) | -1.64
71 | COc1ccccc1C1c2ccc3ccccc3c2OC(=NBr)C1(Br)C#N (stereo not given) | 0.7
72 | C#CCN(C)c1nc(Sc2ccccc2)c(C#N)c(-c2ccccc2)c1C#N | 1.53
73 | CCOC(=O)c1cc2ccccc2[nH]1 | 2.42
74 | O=C1C=C(Nc2ccccc2)C(=O)N1c1ccccc1 | -0.48
75 | COc1ccc2c(c1)cc(/C=C/[N+](=O)[O-])n2C | 2.82
76 | N#Cc1c(N)nc(N2CCC(Cc3ccccc3)CC2)c(C#N)c1-c1ccccc1 | 1.84
77 | N#CC1(Br)C(=NBr)Oc2c(ccc3ccccc23)C1c1ccc([N+](=O)[O-])cc1 (stereo not given) | 25.9
78 | N#Cc1c(NC2CCC(Cc3ccccc3)CC2)nc(NC2CCN(Cc3ccccc3)CC2)c(C#N)c1-c1ccccc1 (stereo not given) | 2.46
79 | N#Cc1cc(Br)cc(Br)c1N | 4.77
80 | Clc1ccc(-c2cn3ccccc3n2)cc1 | -1.23
